Compound activity from PubChem.
SKKanGAS inh – S. pyogenes SKKanGAS growth inhibitors in kanamycin, primary screen, streptokinase expression inhibitor project, SKKanGAS strain, BacTiter-Glo luminescence; 6 h; inhibition, % at 7.5 µM; 1.3% of 300,000 active;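 active = mean replicate score, as percent of positive control median, at least 50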;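 note: strain carries kanamycin resistance gene driven by streptokinase promoter and grows in 40 µg/ml kanamycin; loss of luminescence reflects streptokinase promoter inhibition or plain growth inhibition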
TIM10 inh – growth inhibitors of isogenic TIM10 control yeast, primary screen, counter-screen for tim10-1 yeast inhibitor project, luminescence, uHTS; AID 463195, 2010; 1.4% of 330,000 active; S. cerevisiae TIM10 strain growth, BacTiter-Glo luminescence, 24 h; inhibition, % at 10 µM;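 active = inhibition of 40% or more at the single tested concentration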;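 note: wild-type TIM10 isogenic control strain grown at permissive 25 °C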
tim10-1 inh – growth inhibitors of tim10-1 mutant yeast, primary screen, luminescence, uHTS | S. cerevisiae tim10-1 ts strain growth, BacTiter-Glo, 24 h | inhibition, % at 20 µM | 2.2% of 330,000 active;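 active = inhibition of at least 40%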;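 note: mutant grown at 25 °C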
tim23-1 inh – growth inhibitors of tim23-1 mutant yeast, primary screen, luminescence, uHTS | S. cerevisiae tim23-1 growth, BacTiter-Glo luminescence, 24 h | inhibition, % at 20 µM | 1.3% of 330,000 active | AID 463212, 2010;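 active = growth inhibition of the mutant yeast at or above 50%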;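 note: temperature-sensitive mutant grown at 25 °C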
PfHsp90 yeast 2 – growth inhibition of PfHsp90-expressing yeast, primary screen, antimalarial PfHsp90 inhibitor project, S. cerevisiae, BacTiter-Glo luminescence, single point, set 2 | 0.32% of 310,000 active | BacTiter-Glo ATP, 48 h; yeast lacking PDR1 and PDR3 efflux regulators | inhibition, % at 9.4 µM | AID 504621, 2011;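 active = every replicate shows inhibition above about 80%, whatever the replicate mean, limit read from the data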
EBI2 antag – EBI2 receptor antagonists, beta-arrestin recruitment, primary screen, cell-based, luminescence, 7a,25-OHC stimulation, uHTS; 0.81% of 360,000 active; 7a,25-OHC stimulated; inhibition, % at 5 µM; G-protein coupled receptor 183 (Homo sapiens), P32249; in the data active = inhibition above about 38%;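 note: enzyme fragment complementation signal reports receptor beta-arrestin coupling in cells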
Target sequence (P32249 whole entry, looked up, the tested form may be a part): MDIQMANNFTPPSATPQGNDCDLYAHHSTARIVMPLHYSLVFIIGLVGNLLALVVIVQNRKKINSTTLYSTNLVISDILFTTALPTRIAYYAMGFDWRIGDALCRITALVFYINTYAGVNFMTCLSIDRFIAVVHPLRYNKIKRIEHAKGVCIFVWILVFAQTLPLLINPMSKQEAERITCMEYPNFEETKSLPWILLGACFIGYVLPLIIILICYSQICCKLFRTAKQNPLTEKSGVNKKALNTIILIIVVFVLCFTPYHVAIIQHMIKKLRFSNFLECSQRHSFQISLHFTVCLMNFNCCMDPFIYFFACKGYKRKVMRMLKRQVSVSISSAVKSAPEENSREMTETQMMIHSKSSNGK
EBI2 antag conf – EBI2 antagonist hit retest, beta-arrestin, confirmation, cell-based, single concentration, luminescence, 7a,25-OHC stimulation. AID 651997, 2013. 7a,25-OHC antagonism. 29% of 2,400 active. shares compounds with EBI2 antag. inhibition, % at 5 µM;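 active = inhibition of at least 50%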
EBI2 agonist – EBI2 agonist activity of antagonist hits, confirmation, counter-screen for EBI2 antagonist project, cell-based, single concentration, agonist mode, luminescence | shares compounds with EBI2 antag | EBI2-expressing cells, 60 min; 0% vehicle, 100% 7α,25-dihydroxycholesterol control | activation, % at 5 µM | 2,400 tested, under 10 active | AID 652000, 2013;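 active = activation of at least 50%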
bGal cs – E. coli beta-galactosidase enzyme inhibition, confirmation, counter-screen for EBI2 antagonist project, biochemical, luminescence, single concentration. shares compounds with EBI2 antag. purified beta-galactosidase, luminescent Galacton Star, 15 min. inhibition, % at 5 µM. 1% of 2,400 active;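 active = replicate-average signal at least 3 plate SD below neutral wells, shown as high inhibition, flagging enzyme-inhibiting false positives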;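 note: higher means stronger loss of beta-gal luminescence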
Large screens that a line does not name were inactive (follow-up assays come after a bar, where shown). Compounds with a hit are over-represented: about 4.7% of the library has one in this group of screens.

CCC(CC)C(=O)N(C)c1c(C)nc2c(OCc3ccc(Cl)cc3Cl)cccn12	EBI2 antag 47.3 (no result: SKKanGAS inh, TIM10 inh, tim10-1 inh, tim23-1 inh, PfHsp90 yeast 2) | EBI2 antag conf inactive | EBI2 agonist inactive | bGal cs inactive
COc1ccc(NC(=O)c2ccc(COCC(F)(F)C(F)F)cc2)cc1	EBI2 antag 44.3 | EBI2 antag conf inactive | EBI2 agonist inactive | bGal cs inactive
CS(=O)(=O)c1nc(-c2ccccc2)cc(-c2ccccc2)c1C#N	EBI2 antag 56.3 | EBI2 antag conf 55.4 | EBI2 agonist inactive | bGal cs inactive
O=C(c1nn2c(C(F)(F)F)cc(-c3ccccc3)nc2c1Cl)N1CCN2CCCC2C1 (stereo not drawn)	none
CCCCn1nnnc1C(c1ccccc1OC(F)(F)F)N1CCN(C/C=C/c2ccccc2)CC1 (stereo not drawn)	EBI2 antag 67.9 (no result: SKKanGAS inh, TIM10 inh, tim10-1 inh, tim23-1 inh, PfHsp90 yeast 2) | EBI2 antag conf 58.0 | EBI2 agonist inactive | bGal cs inactive
CC[C@H](CO)Oc1cc(NCc2cccc(N)c2)c2ncn(C(C)C)c2c1	none (no result: SKKanGAS inh, TIM10 inh, tim10-1 inh, tim23-1 inh, PfHsp90 yeast 2)
COC(=O)c1cc2c(ccn2-c2ccc(F)cc2)n1Cc1ccc(OC)cc1	EBI2 antag 44.3 | EBI2 antag conf inactive | EBI2 agonist inactive | bGal cs inactive
CC(C)c1ccccc1NC(=O)C1CC(=O)N(C2CCCC2)C1 (stereo not drawn)	none
COc1ccc(Cn2cc(CN3CC(N4CCN(Cc5ccccc5F)CC4)CS3(=O)=O)nn2)cc1 (stereo not drawn)	none (no result: SKKanGAS inh, TIM10 inh, tim10-1 inh, tim23-1 inh, PfHsp90 yeast 2)
CCCN1CCN(CCCNC(=O)c2ccccc2NC(=O)C2=C(C)OCCS2)CC1	none
OCCCNc1c2ccccc2nc2ccccc12	none
FC(F)(F)Oc1ccccc1C(c1nnnn1Cc1ccccc1)N1CCN(C/C=C/c2ccccc2)CC1 (stereo not drawn)	EBI2 antag 67.1 (no result: SKKanGAS inh, TIM10 inh, tim10-1 inh, tim23-1 inh, PfHsp90 yeast 2) | EBI2 antag conf inactive | EBI2 agonist inactive | bGal cs inactive
CCOc1ccc(NC(=O)CN2CCN(C3c4ccccc4-c4ccccc43)CC2)cc1	EBI2 antag 67.5 (no result: PfHsp90 yeast 2) | EBI2 antag conf inactive | EBI2 agonist inactive | bGal cs inactive
Cc1ccc(/C=C2/Sc3ccc(C(=O)NCCN4CCOCC4)cc3NC2=O)cc1	none
O=C(/C=C/c1ccc(F)cc1)N1CCCN(C(=O)/C=C/c2ccc(F)cc2)CC1	EBI2 antag 85 | EBI2 antag conf 73 | EBI2 agonist inactive | bGal cs inactive
Cc1ccccc1S(=O)(=O)NC(=O)C1(C)CCN1C(=O)C1(c2ccccc2)CC1 (stereo not drawn)	none (no result: SKKanGAS inh, TIM10 inh, tim10-1 inh, tim23-1 inh, PfHsp90 yeast 2)
O=C(Nc1nnc(-c2ccncc2)o1)c1cccc(N2C(=O)CCC2=O)c1	none
COc1ccc(OCC(=O)N(C)Cc2ccccc2)cc1	EBI2 antag 63.0 | EBI2 antag conf 56.2 | EBI2 agonist inactive | bGal cs inactive
CCOC(=O)C1CCN(C(=O)c2cc3c(ccc4ccccc43)o2)CC1	EBI2 antag 77.7 | EBI2 antag conf 64.0 | EBI2 agonist inactive | bGal cs inactive
CCOC(=O)CN(C(=O)CSc1nnc(CNc2ccc(F)cc2)n1C)c1ccccc1	none
Cc1ccc(S(=O)(=O)N(Cc2ccccc2)C(C)C)cc1	none
Cc1ccc(OCC(O)CN2CCN(CC(O)COc3ccc(C)cc3)CC2)cc1 (stereo not drawn)	EBI2 antag 45.0 | EBI2 antag conf inactive | EBI2 agonist inactive | bGal cs inactive
